# Most compounds without a hit are left out; they make up all but 4.1% or so of the library.
# hgDAF12 agonist – H. glycines DAF-12 receptor agonists, primary screen, cell-based, luminescence, HEK293, GAL4 fusion, UAS-luciferase; HEK293 GAL4-hgDAF12 UAS-luciferase reporter, agonist luminescence; normalized to butyrate control; activation, % at 6.8 µM; 370,000 compounds, 1.8% hits; AID 687014, 2013;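 active means activation above a cutoff set at the mean of all screened compounds plus 3 SD, cut at about 10% in these data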;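 further: 0% = DMSO wells and 100% = sodium butyrate wells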
# ssDAF12 agonist – S. stercoralis DAF-12 nuclear receptor activators, primary screen, cell-based, luminescence, HEK293, GRIP1 co-expression, lit1-tk-luc; activation, % at 6.8 µM; Nuclear hormone receptor DAF-12 (Strongyloides stercoralis); HEK293 ssDAF-12/GRIP1 lit1-tk-luc reporter; % of 3 µM dafachronic acid response; 370,000 compounds, 1% hits; AID 652126, 2013;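 active means activation above the mean over all tested compounds plus 3 SD, cut at about 0.9% in these data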;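 further: 0% = DMSO-only wells and 100% = 3 µM delta7-dafachronic acid wells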
# DAX1 inh-1 – DAX1 (NR0B1) inhibitors on StAR promoter, primary screen, cell-based, luminescence, SF-1 (NR5A1), full-length DAX-1. HEK293T StAR-luciferase reporter, SF-1/DAX-1 repression relief. inhibition, % at 6.8 µM. 370,000 compounds, 1.1% hits. AID 652010, 2013;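 active means inhibition above the mean over all tested compounds plus 3 SD, cut at about 3.6% in these data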;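 further: 0% = DAX-1 cells with DMSO and 100% = cells lacking DAX-1 with DMSO; higher inhibition means more luminescence from relief of DAX-1 repression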
# DAX1 inh-2 – DAX1 (NR0B1) inhibitors, primary screen, cell-based, HEK293, Gal4-DAX1, luciferase luminescence | HEK293 Gal4-DAX1 luciferase reporter | inhibition, % at 6.75 µM | 340,000 compounds, 0.99% hits | Nuclear receptor subfamily 0 group B member 1 (Homo sapiens), P51843;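 active means inhibition above the mean over all tested compounds plus 3 SD, cut at about 4.2% in these data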;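 further: 0% = DAX1-transfected cells with DMSO and 100% = empty-vector control cells with DMSO; inhibition shows as a rise in luminescence from relieved DAX1 repression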
# Target sequence (P51843 207-470 limits assumed): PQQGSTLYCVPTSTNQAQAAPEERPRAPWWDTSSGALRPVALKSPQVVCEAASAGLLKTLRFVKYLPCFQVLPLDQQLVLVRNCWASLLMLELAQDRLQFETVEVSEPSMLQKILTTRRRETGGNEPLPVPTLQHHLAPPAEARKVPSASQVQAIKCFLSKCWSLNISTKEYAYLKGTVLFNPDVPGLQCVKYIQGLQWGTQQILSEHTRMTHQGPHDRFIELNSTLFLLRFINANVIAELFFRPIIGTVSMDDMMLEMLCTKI
# hcDAF-12 act – H. contortus DAF-12 nuclear receptor activators, primary screen, cell-based, luminescence, HEK293, lit1-tk-luc reporter. HEK293 hcDAF-12 lit1-tk-luc reporter; 0% DMSO, 100% Δ7-dafachronic acid. activation, % at 6.8 µM. 370,000 compounds, 1.4% hits;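 active means activation above the mean of all tested compounds plus 3 SD, cut at about 5.5% in these data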;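 further: 100% = response to 3 µM Δ7-dafachronic acid high control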
# DAX1 conf – DAX1 (NR0B1) inhibitors relieving SF-1 repression, confirmation, cell-based, luminescence, HEK293T, full-length DAX-1, SF-1 activated StAR promoter | shares compounds with DAX1 inh-1 | HEK293T StAR-promoter luciferase reporter, SF-1/DAX-1 repression | inhibition, % at 6.8 µM | 2,400 compounds, 87% hits | AID 652134, 2013;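 active means inhibition above the average of every tested compound plus 3 SD, cut at about 3.8% in these data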;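 further: 0% = DAX-1 cells with DMSO and 100% = no DAX-1 control cells with DMSO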
# SF1 mutant ctr – StAR reporter signal changes without DAX1, counter-screen for DAX1 inhibitor project, cell-based, luminescence, AF-2 mutant SF-1, transactivation. shares compounds with DAX1 inh-1. HEK293 StAR-luciferase, SF-1 AF2 mutant. inhibition, % at 6.8 µM. 2,400 compounds, 78% hits. AID 652136, 2013;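 active means inhibition above the mean of all tested compounds plus 3 SD, cut at about 3% in these data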;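 further: 0% = DAX-1 transfected cells with DMSO and 100% = cells without DAX-1 with DMSO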
# LXRb hcDAF ctr – LXR agonists, Gal4 luciferase reporter, confirmation, counter-screen for hcDAF-12 agonist project, cell-based, luminescence, HEK293, H. contortus campaign | shares compounds with hcDAF-12 act | HEK293 Gal4-LXR tk-luc reporter, 24 h; normalized: DMSO 0%, positive control 100% | activation, % at 6.8 µM | 3,400 tested, under 10 active | AID 743027, 2013;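 active means mean percent activation of the reporter above a cutoff set as the average over tested compounds plus their standard deviation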
# Target sequence (P55055 whole entry, looked up, the tested form may be a part): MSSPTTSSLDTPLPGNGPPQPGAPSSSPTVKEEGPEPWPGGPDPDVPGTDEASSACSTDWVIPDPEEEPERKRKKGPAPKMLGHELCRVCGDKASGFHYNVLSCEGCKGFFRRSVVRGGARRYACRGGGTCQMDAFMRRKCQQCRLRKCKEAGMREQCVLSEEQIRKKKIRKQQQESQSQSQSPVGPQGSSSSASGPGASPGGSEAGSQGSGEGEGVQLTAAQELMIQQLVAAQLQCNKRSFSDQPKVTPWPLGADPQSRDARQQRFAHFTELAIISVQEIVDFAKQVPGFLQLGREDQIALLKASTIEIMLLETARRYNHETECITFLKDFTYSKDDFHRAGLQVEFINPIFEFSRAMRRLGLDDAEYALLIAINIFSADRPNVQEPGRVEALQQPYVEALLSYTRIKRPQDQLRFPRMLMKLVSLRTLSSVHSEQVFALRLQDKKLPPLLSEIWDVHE
# hcDAF12 ag – H. contortus DAF-12 receptor agonists, confirmation, cell-based, luminescence, HEK293, lit1-tk-luc, triplicate; shares compounds with hcDAF-12 act; HEK293 hcDAF-12 lit1-tk-luc reporter; % of Δ7-dafachronic acid response; activation, % at 6.8 µM; 3,400 compounds, 61% hits;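 active means mean activation across triplicate tests above the threshold derived from the earlier primary screen, cut at about 5.5% in these data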;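 further: 0% = DMSO only wells and 100% = 3 µM Δ7-dafachronic acid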
# hgDAF12 conf – H. glycines DAF-12 receptor agonists, confirmation, cell-based, luminescence, HEK293, GAL4-LBD fusion; shares compounds with hgDAF12 agonist; HEK293 GAL4-hgDAF12 luciferase reporter, agonist mode; percent of butyrate response; activation, % at 6.8 µM; 3,300 compounds, 80% hits; AID 743050, 2013;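 active means mean activation over triplicate wells above the hit cutoff derived from the earlier primary screen, cut at about 11% in these data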;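 further: 0% = DMSO low control and 100% = 2 mM sodium butyrate high control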
# LXRb DAF12 ctr – LXR agonists, Gal4 luciferase reporter, confirmation, counter-screen for hgDAF-12 agonist project, cell-based, luminescence, HEK293, H. glycines campaign; shares compounds with hgDAF12 agonist; 24 h; activation, % at 6.8 µM; 3,300 tested, under 10 active;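 active means mean activation of the triplicate above a set limit carried over from the primary screen, none filed active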
# Numbers without * were called inactive; · = no result given.
SMILES,hgDAF12 agonist,ssDAF12 agonist,DAX1 inh-1,DAX1 inh-2,hcDAF-12 act,DAX1 conf,SF1 mutant ctr,hgDAF12 conf,LXRb DAF12 ctr,others
Cc1cccc(-c2nc3cc(NC(=O)C4CCCO4)ccc3o2)c1 (centres undefined),14.4*,0.9*,6.8*,-2.9,8.7*,14.7*,5.4*,12.3*,1.0,LXRb hcDAF ctr=1.7;hcDAF12 ag=7.8*
COc1ccc2nc(NC(=O)C3CCCO3)sc2c1 (centres undefined),15.3*,0.3,5.8*,4.3*,4.1,11.1*,6.1*,11.8*,0.8,
COc1ccc2oc(C(=O)OCC(=O)NCCc3ccccc3)c(C)c2c1,2.9,-0.7,-0.2,0.4,0.5,·,·,·,·,
O=C(CN1CCCCCC1)Nc1ccccc1,-0.2,-0.9,-0.3,-0.8,-1.6,·,·,·,·,
O=C(Cc1ccccc1)Nc1ccc(N2CCCCC2)cc1,24.9*,1.7*,5.1*,1.6,5.5,13.6*,7.3*,17.6*,0.9,
C=CCN1[C@H](Cc2ccccc2)COc2cc(F)ccc2S1(=O)=O,3.0,-1.6,-1.5,·,-3.6,·,·,·,·,
Nc1nc(-c2ccccc2)nc2sc3c(c12)CCCC3,18.0*,3.0*,8.3*,1.6,20.7*,16.6*,6.5*,·,·,LXRb hcDAF ctr=2.1;hcDAF12 ag=17.3*
C=CCn1c(SCc2cccc(C(F)(F)F)c2)nnc1-c1ccc(OC)cc1,1.0,-1.9,-1.0,·,-3.1,·,·,·,·,
O=C(/C=C/c1ccccc1O)c1ccc(Cl)cc1,8.6,0.7,0.6,-1.1,6.8*,·,·,·,·,LXRb hcDAF ctr=0.0;hcDAF12 ag=4.2
Cc1ccc(Cn2cc(COC(=O)NCC(C)C)nn2)cc1,-2.4,-1.0,-0.2,·,-2.4,·,·,·,·,
COc1ccccc1/C=C1/C(=O)N(c2ccccc2)N=C1C,1.3,-0.8,0.0,0.1,0.6,·,·,·,·,
O=C(N/N=C1/CC2C=CCC12)c1cccs1 (centres undefined),14.6*,1.1*,8.3*,2.0,3.6,2.2,2.1,4.5,0.1,
O=C(CCCc1ccccc1)N1CCc2ccccc21,15.5*,2.0*,6.2*,1.9,7.8*,17.4*,6.7*,17.8*,0.9,LXRb hcDAF ctr=1.6;hcDAF12 ag=10.4*
COc1ccc([C@H]2Cc3cc(O)cc(O)c3C(=O)O2)cc1O,18.1*,2.3*,5.2*,4.0,14.1*,20.0*,12.7*,25.2*,0.9,LXRb hcDAF ctr=1.7;hcDAF12 ag=10.7*
O=C1C(=O)N(CCO)C(c2ccccc2[N+](=O)[O-])/C1=C(\O)c1ccccc1 (centres undefined),3.3,-0.2,-0.2,0.0,1.7,·,·,·,·,
CC1CCc2sc(C(=O)NCC3CCCO3)cc2C1 (centres undefined),14.9*,-0.1,7.2*,3.8,2.8,9.9*,6.5*,13.1*,0.6,
O=C(O)CC(Sc1ccc(Cl)cc1)C(=O)Nc1ccccc1 (centres undefined),0.6,-1.5,-0.2,·,-1.8,·,·,·,·,
O=C(c1cc(-c2ccccc2)on1)N1CCCC1,13.6*,1.3*,6.1*,0.0,4.1,10.9*,4.5*,15.1*,0.7,
COC(=O)[C@]12C[C@H](CC(=O)NCCc3ccccc3OC)C(=O)N(Cc3ccc4c(c3)OCO4)C1=C[C@H](C(C)C)O[C@@H]2C1CC1,-1.2,-1.0,-1.7,·,-3.5,·,·,·,·,
O=C(Nc1nc(-c2ccc(F)cc2)cs1)C1CCN(C(=O)c2ccc(F)cc2)CC1,-8.4,-1.6,-7.7,-4.0,-3.9,·,·,·,·,
Nc1nn2cc(-c3ccccc3)nc2c2ccccc12,21.3*,6.0*,11.0*,2.1,19.4*,18.7*,10.1*,·,·,LXRb hcDAF ctr=1.8;hcDAF12 ag=21.5*
CC(=O)CC[C@@H]1CC[C@]2(CCCN(C(=O)C3CCCCC3)C2)O1,2.4,-0.4,0.2,·,1.4,·,·,·,·,
COc1ccc(CNS(=O)(=O)c2cc(Br)ccc2Br)c(OC)c1,-1.2,-0.5,0.5,·,-0.5,·,·,·,·,
CCc1ccc(NC(=O)c2cnn(-c3ccccc3)c2C)cc1,14.8*,1.1*,6.1*,-0.9,4.9,11.1*,6.0*,18.9*,0.8,
CC(=O)OCC(=O)Nc1ccc(N=Nc2ccccc2)cc1,16.9*,0.8,4.8*,0.2,4.4,10.2*,6.0*,13.9*,0.7,
Cc1ccc(NC(=S)N2CCC(c3ccccc3)C2)c(Cl)c1 (centres undefined),18.8*,1.1*,5.1*,0.4,5.0,10.9*,4.8*,12.7*,0.8,
O=S1(=O)CC(N2CCCC2)CN1C1CCCC1 (centres undefined),2.5,-1.3,0.6,·,3.6,·,·,·,·,
O=C(OCC(=O)N1CCOCC1)c1ccccc1Br,1.1,-0.1,0.2,0.8,-0.4,·,·,·,·,
CC1CCN(C(=O)c2ccc(-c3ccccc3Cl)o2)CC1,16.1*,0.5,16.8*,2.5,4.2,13.8*,8.6*,13.1*,0.7,
